Assay [1] is described as follows: A CellTox Green Cytotoxicity Assay to monitor cytotoxicity in HEK293 cells - 32 hour (AID 1224881). Also: nearly all actives have a fitted effect of over 40% in size. The method, boiled down: (§1)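 Fluorescence from a DNA-binding dye excluded by viable cells was measured repeatedly in the same HEK293 wells (600 cells/well) during continuous compound exposure at 37 C. Each assay gives one read point: 0, 8, 16, 24, 32 or 40 h.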
Assay [2] is described as follows: A CellTox Green Cytotoxicity Assay to monitor cytotoxicity in HepG2 cells - 0 hour (AID 1224882). Also: nearly all actives have a fitted effect of over 35% in size. In short, it runs like this: (§2)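 Real-time cytotoxicity: fluorescence of a cell-impermeant cyanine dye binding DNA of dead HepG2 cells, measured repeatedly (0–40 h) during compound exposure at 37 C. Cells seeded 600/well with reagent, dosed after 5 h.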
Assay [3] is described as follows: A CellTox Green Cytotoxicity Assay to monitor cytotoxicity in HepG2 cells - 32 hour (AID 1224883). Also: nearly all actives have a fitted effect of over 50% in size. In short, it runs like this:
as §2

Assay [4] in a line: A CellTox Green Cytotoxicity Assay to monitor cytotoxicity in HEK293 cells - 8 hour (AID 1224884). Also: nearly all actives have a fitted effect of over 35% in size. The method, boiled down:
as §1

Assay [5] can be described thus: qHTS RealTime-Glo MT Cell Viability Assay in HepG2 cells - 16 hour (AID 1224885). Also: nearly all actives have a fitted effect of over 50% in size. The method, boiled down:
(§3)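 Tox21 10K library screened in qHTS format on HepG2 cells carrying RealTime-Glo reagents. Compounds were added after a 5 h preincubation, and the luminescent signal from continuous culture was measured repeatedly during 40 h treatment.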

A short description of assay [6]: qHTS RealTime-Glo MT Cell Viability Assay in HEK293 cells - 24 hour (AID 1224886). Also: nearly all actives have a fitted effect of over 50% in size. Also: potency is read from the fitted curve at half-maximal effect. As to activity change, negative = cytotoxicity: top concentration of the series differs between compounds. The method, boiled down: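 Luminescence generated by NanoLuc from substrate produced by living HEK293 cells served as the viability signal. Each value reflects the reading at its stated time point during continuous 40 h compound exposure at 37 C.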
Assay [7] in a line: qHTS RealTime-Glo MT Cell Viability Assay in HEK293 cells - 8 hour (AID 1224887). Also: nearly all actives have a fitted effect of over 50% in size. Also: potency is read from the fitted curve at half-maximal effect. As to activity change, negative = cytotoxicity: top concentration of the series differs between compounds. The method, boiled down:
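Luminescence, which tracks viable cell number through reduction of the prosubstrate to a NanoLuc substrate, was read over continuous 37 C culture. Cells (600/well) were premixed with reagent and rested 5 h before 23 nL of compound in DMSO was pinned.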
A general note: Quantitative high-throughput screening tests each substance at several concentrations.

Assay [8] is described as follows: A CellTox Green Cytotoxicity Assay to monitor cytotoxicity in HEK293 cells - 16 hour (AID 1224888). Also: nearly all actives have a fitted effect of over 35% in size. The method, boiled down: as §1
A short description of assay [9]: qHTS RealTime-Glo MT Cell Viability Assay in HepG2 cells - 0 hour (AID 1224889). Also: nearly all actives have a fitted effect of over 50% in size. The method, boiled down:
as §3

A short description of assay [10]: qHTS assay to identify small molecule antagonists of the androgen receptor (AR) signaling pathway using the MDA cell line in the presence of 0.5 nM R1881 - cell viability counter screen (AID 1259242). Also: nearly all actives have a fitted effect of over 45% in size. Also: potency is read from the fitted curve at half-maximal effect. The method, boiled down:
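Live-cell protease activity was measured by CellTiter-Fluor fluorescence after 30 min. Before that, MDA-kb2 MMTV-luciferase cells had 16 hr at 37C without CO2, exposed to test compounds and 0.5 nM R1881 final.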

Assay [11] concerns the target Estrogen receptor (Homo sapiens) (UniProt P03372). As to the kind of experiment: qHTS assay to identify small molecule antagonists of the estrogen receptor alpha (ER-alpha) signaling pathway using the BG1 cell line in the presence of 0.1 nM 17-beta-estradiol (AID 1259244). Also: nearly all actives have a fitted effect of over 50% in size. Also: potency is read from the fitted curve at half-maximal effect. In short, it runs like this: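 Luciferase luminescence (ONE-Glo, 30 min at room temperature) was read after 22 hr at 37C exposure to compounds plus 17beta-estradiol at 0.1 nM final. Cells were VM7Luc4E2 with endogenous ER-alpha and an ERE-driven luciferase, pre-cultured 5 days in hormone-depleted medium.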

A short description of assay [12]: qHTS assay to identify small molecule HDAC inhibitors (AID 1259364). Also: nearly all actives have a fitted effect of over 45% in size. Also: potency is read from the fitted curve at half-maximal effect. In short, it runs like this: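 Luminescence read after 30 min room-temperature HDAC-Glo incubation measures cellular class I/II HDAC activity. Compounds were applied for 2 hr at 37 C to HCT-116 wild-type cells seeded the day before.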
Assay [13] can be described thus: qHTS assay to identify small molecule agonists of the sonic hedgehog signaling (Shh) pathway - cell viability counter screen (AID 1259366). Also: nearly all actives have a fitted effect of over 50% in size. Also: potency is read from the fitted curve at half-maximal effect. In short, it runs like this: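 Fluorescence from CellTiter-Fluor reports live cells in this counter screen. NIH/3T3-derived Gli1-Luc reporter cells receive test compounds for 24hr at 37C; reagent goes in at 23hr.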
Assay [14] in a line: qHTS assay to identify small molecule agonists of the sonic hedgehog signaling (Shh) pathway (AID 1259368; calls by dose curve;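 also: NIH/3T3-derived 3T3Gli1-Luc cells carrying a stable Gli1-driven firefly luciferase reporter; series mostly up to about 92 µM; nearly all actives have a fitted effect of over 15% in size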). The method, boiled down: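 Luminescence was read after 30 min at room temperature with luciferase reagent. Before that, 3T3Gli1-Luc cells (NIH/3T3 clone, stable Gli1-Luc reporter; 2,000/well) were exposed to compounds for 24 hr at 37C, 5% CO2, compounds being added 4 hr post-plating.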

Assay [15] can be described thus: A CellTox Green Cytotoxicity Assay to monitor cytotoxicity in HepG2 cells - 8 hour (AID 1224890). Also: nearly all actives have a fitted effect of over 45% in size. In short, it runs like this: as §2
The nature of assay [16]: qHTS assay to identify small molecule antagonists of the estrogen receptor alpha (ER-alpha) signaling pathway using the BG1 cell line in the presence of 0.1 nM 17-beta-estradiol - cell viability counter screen (AID 1259241). Also: nearly all actives have a fitted effect of over 40% in size. The method, boiled down: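 CellTiter-Fluor read (30 min, 37C) on ER-alpha/ERE-luc VM7Luc4E2 cells; 22 hr compound treatment; agonist 0.1 nM E2 final; same-well multiplex.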

Assay [17] can be described thus: qHTS assay to identify small molecule HDAC inhibitors - cell viability counter screen (AID 1259365). The method, boiled down:
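To flag cytotoxic hits, 1,500 wild-type HCT-116 cells per well, plated the day before, receive test compounds for 2hr at 37 C before CellTiter-Glo reagent and a luminescence read.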

Assay [18] can be described thus: qHTS assay to identify small molecule antagonists of the sonic hedgehog signaling (Shh) pathway - cell viability counter screen (AID 1259367). Also: nearly all actives have a fitted effect of over 55% in size. In short, it runs like this: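 CellTiter-Fluor signal in conditioned medium-stimulated 3T3 Gli1-Luc cells, 23 hr compound exposure, 37C.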
Assay [19] is described as follows: qHTS assay to identify small molecule phospholipidosis (PLD) inducers (AID 1259344; active = well fitted curve in the direction sought with a large enough effect; an effect the other way counts as inactive or inconclusive). The method, boiled down: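 Accumulated phospholipid, stained red by LipidTOX during 24 h compound treatment of HepG2 cells at 37 C, is quantified from images as pit number and intensity, normalised per cell using Hoechst-stained nuclei.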
Assay [20] concerns the target Androgen receptor (Homo sapiens) (UniProt P10275). As to the kind of experiment: qHTS assay to identify small molecule antagonists of the androgen receptor (AR) signaling pathway using the MDA cell line in the presence of 0.5 nM R1881 (AID 1259243). Also: nearly all actives have a fitted effect of over 50% in size. In short, it runs like this:
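Luminescent reporter readout (ONE-Glo, 30 min, room temperature) after 16 hr co-treatment of MDA-kb2 cells with test compounds and 0.5 nM R1881 final, at 37C without CO2. The MMTV-driven luciferase responds to both AR and GR.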

Unmarked numbers belong to inactive results. Records with an inconclusive call do not appear. Calls of active or inactive are those of the source. Unless noted, calls follow the shape of the dose curve; as a rule, active = well fitted curve in the direction sought with a large enough effect in the repeat runs; inconclusive = weak or mixed curves; inactive = no such curve, though single readings can be large; an effect the other way counts as inactive or inconclusive.
% is scaled to controls: 0 for no effect and ±100 for the full control effect.

Estrogen receptor (Homo sapiens), sequence (P03372 whole entry, looked up): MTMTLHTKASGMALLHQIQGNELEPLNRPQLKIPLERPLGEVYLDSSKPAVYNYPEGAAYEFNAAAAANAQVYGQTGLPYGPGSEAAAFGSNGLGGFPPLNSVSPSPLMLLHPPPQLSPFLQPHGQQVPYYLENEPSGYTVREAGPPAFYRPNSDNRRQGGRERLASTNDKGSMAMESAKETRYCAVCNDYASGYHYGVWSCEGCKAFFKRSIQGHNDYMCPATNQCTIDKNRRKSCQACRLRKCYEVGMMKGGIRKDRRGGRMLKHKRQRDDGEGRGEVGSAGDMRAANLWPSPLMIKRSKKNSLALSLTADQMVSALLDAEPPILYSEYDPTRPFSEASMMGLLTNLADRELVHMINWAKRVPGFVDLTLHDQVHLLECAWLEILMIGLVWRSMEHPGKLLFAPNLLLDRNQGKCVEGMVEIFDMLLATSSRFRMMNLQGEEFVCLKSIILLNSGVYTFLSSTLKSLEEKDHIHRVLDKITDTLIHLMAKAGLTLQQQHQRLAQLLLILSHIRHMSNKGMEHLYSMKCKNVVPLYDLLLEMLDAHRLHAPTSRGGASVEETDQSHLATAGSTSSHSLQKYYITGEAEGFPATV
Androgen receptor (Homo sapiens), sequence (P10275 whole entry, looked up): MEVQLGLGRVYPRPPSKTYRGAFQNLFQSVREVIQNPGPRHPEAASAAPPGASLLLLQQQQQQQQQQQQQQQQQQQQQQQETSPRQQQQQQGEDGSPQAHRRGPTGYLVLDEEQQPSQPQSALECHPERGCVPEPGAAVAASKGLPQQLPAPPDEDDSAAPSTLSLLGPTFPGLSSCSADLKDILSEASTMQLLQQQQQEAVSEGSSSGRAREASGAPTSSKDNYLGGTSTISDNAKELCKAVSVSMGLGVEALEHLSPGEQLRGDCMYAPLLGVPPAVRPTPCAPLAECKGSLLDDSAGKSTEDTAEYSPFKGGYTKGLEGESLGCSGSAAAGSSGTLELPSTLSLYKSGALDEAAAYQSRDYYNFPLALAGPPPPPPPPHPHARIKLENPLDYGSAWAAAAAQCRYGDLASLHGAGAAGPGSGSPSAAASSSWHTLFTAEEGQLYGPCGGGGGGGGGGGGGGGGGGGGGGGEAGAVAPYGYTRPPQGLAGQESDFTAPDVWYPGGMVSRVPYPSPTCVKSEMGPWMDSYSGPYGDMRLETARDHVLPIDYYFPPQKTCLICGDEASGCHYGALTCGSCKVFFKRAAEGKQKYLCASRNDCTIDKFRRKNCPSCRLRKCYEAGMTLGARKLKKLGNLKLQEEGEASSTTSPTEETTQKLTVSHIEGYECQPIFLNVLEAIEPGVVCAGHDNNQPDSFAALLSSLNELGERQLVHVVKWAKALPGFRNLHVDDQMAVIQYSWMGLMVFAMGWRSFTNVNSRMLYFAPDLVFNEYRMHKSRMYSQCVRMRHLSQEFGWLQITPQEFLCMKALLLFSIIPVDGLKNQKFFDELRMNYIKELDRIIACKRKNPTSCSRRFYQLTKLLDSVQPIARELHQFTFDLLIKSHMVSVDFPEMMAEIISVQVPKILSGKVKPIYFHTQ

Take `CC(C)(C)c1cc(O)c(C(C)(C)C)cc1O`: the Potency entry in assay [1], in [2], in [3], in assay [4], in assay [5] and in [8] was “inactive” each time. Moreover, the Potency result in assay [9] and in assay [12] was “inactive” throughout. Also, the Potency in [6] was 21.9 µM (active); in assay [7], 15.5 µM (active); in assay [10], 54.5 µM (active); in assay [11] it was 43.3 µM (active); in assay [13], 61.1 µM (active). In assay [14], the compound was called inactive.
`FC(F)(F)C(F)(F)C(F)(F)C(F)(F)C(F)(F)C(F)(F)CCI`: the Potency entry in assay [1], in assay [2], in assay [3], in assay [4], in assay [6] and in assay [7] was “inactive” in each case. In addition, the Potency entry in assay [8], in assay [9], in assay [15], in assay [16], in assay [10] and in assay [11] was “inactive” each time. Also, the Potency result in assay [12], in assay [13] and in assay [18] was “inactive” in each case. For the same compound, the compound was classed as inactive in assay [17] and in assay [14].
Regarding `C=C(C)C(=O)OCCOc1ccccc1`, the Potency result in assay [1], in assay [2], in assay [3], in [4], in assay [5] and in assay [6] was “inactive” throughout. Besides, the Potency result in assay [8], in [9], in assay [15], in assay [16], in assay [10] and in assay [11] was “inactive” throughout. Besides, the Potency in assay [12] was 27.3 µM (active). Besides, the compound was classed as inactive in assay [17] and in [14].
Take `C[C@@H](C1=C(CCN(C)C)Cc2ccccc21)c1ccccn1`: the Potency result in assay [1], in assay [2], in [3], in assay [4], in assay [5] and in [6] was “inactive” throughout. Besides, the Potency entry in assay [7], in assay [9], in assay [15], in assay [16], in [10] and in [19] was “inactive” each time. The Potency entry in assay [18] is “inactive”. Further, the call in assay [17] and in assay [14] was inactive.
In the case of `SC1CCCC1`, the Potency entry in assay [1], in assay [2], in [3], in assay [4], in assay [6] and in assay [7] was “inactive” in each case. Further, the Potency entry in assay [8], in assay [9], in assay [15], in [16], in assay [10] and in assay [11] was “inactive” throughout. The Potency result in assay [12], in assay [13] and in [18] was “inactive” each time. Moreover, the compound was classed as inactive in assay [17] and in assay [14].
As for `O=C(C(=O)c1ccc(Br)cc1)c1ccc(Br)cc1`, the results for the cytotoxicity increase in assay [1], in [3] and in assay [4] were -0.258% [at 15.8 µM], -9.52% [at 15.8 µM] and 6.57% [at 15.8 µM], respectively. Also, in [2], the cytotoxicity is -5.86% [at 15.8 µM]. The activity change, negative = cytotoxic in assay [5] was -1.79% [at 15.8 µM]. The activity change, negative = cytotoxicity was 5.88% [at 15.8 µM] in assay [6], -3.46% [at 15.8 µM] in assay [9], -6.61% [at 19 µM] in assay [16] and -0.456% [at 19 µM] in assay [17]. The activity change in assay [8] was 0.498% [at 15.8 µM, active compounds read high]; in assay [14], -0.0641% [at 18.9 µM]. Further, the viability change, negative = cytotoxic is -1.93% [at 19 µM] in assay [10], 7.56% [at 19 µM] in [13] and -13.1% [at 19 µM] in assay [18]. Further, the activity, negative = inhibition in [20] is 66.2% [at 19 µM].
On to `CCCCCOC(=O)COc1cc(N2C(=O)C3=C(CCCC3)C2=O)c(F)cc1Cl`, for which the Potency entry in assay [1], in assay [2], in [3], in [4], in [6] and in [7] was “inactive” in each case. Also, the Potency result in [8], in assay [9], in assay [15], in [16], in [10] and in [11] was “inactive” throughout. Also, the Potency entry in assay [12], in assay [13] and in [18] was “inactive” in each case. For the same compound, the result in [17] and in [14] was inactive.
For the compound `CCCCCCCCCO`, the Potency result in [1], in [2], in assay [3], in assay [4], in assay [5] and in assay [6] was “inactive” throughout. For the same compound, the Potency result in [9], in [15], in [16], in [10], in assay [11] and in assay [12] was “inactive” each time. Moreover, the Potency result in [13] is “inactive”. The compound was called inactive in assay [17] and in assay [14].

The record behind these values is PubChem BioAssay (Tox21).
